# From article PMC5540273 (PLoS ONE, 2017)
# Key:
# PIK4CB = tested on: T1, PIK4CB
# T1 construct: gene PI4KB
# PKAC-beta = tested on: T2, PKAC-beta
# T2 construct: gene PRKACB
# 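Also: kd values determined as follow-up on hits from a single-replicate KINOMEscan panel screen.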
compound,measurement,setting,value
Cc1c(Cn2c(C)c(C)n3c(=O)cc(N4CCOCC4)nc23)cccc1C(F)(F)F [GSK2328680],Kd,PIK3CD,0.62 µM
same,Kd,PLK2,> 10 µM
Fc1ccc(-c2nc3n(c2-c2ccncc2)CCS3)cc1 [GI98581],Kd,PIK3CG,> 10 µM
COc1cccc(NC(=O)Nc2ccc(C)c(-c3ccc(C(=O)Nc4ccncc4)cc3)c2)c1 [GSK1398474],Kd,PIK3CG,> 10 µM
Cc1c(Cn2c3ccccc3n3c(=O)cc(N4CCOCC4)nc23)cccc1C(F)(F)F [GSK2306394],Kd,PIK4CB,> 10 µM
same,Kd,PKN1,> 10 µM
NS(=O)(=O)c1cccc(N/C=C2\C(=O)Nc3ccc(S(=O)(=O)Cc4c(Cl)cccc4Cl)cc32)c1 [GSK398099],Kd,PIK4CB,1.2 µM
CCc1ccc(-c2ccc3c(c2)-c2n[nH]cc2S(=O)(=O)N3C)cc1,Kd,PIKFYVE,> 10 µM
CN1c2ccc(-c3ccc(C(N)=O)cc3)cc2-c2[nH]ncc2S1(=O)=O,Kd,PIP5K1C,6.4 µM
CS(=O)(=O)Cc1ccc(Nc2nccc(-c3c(-c4cccc(NC(=O)C5CCCCC5)c4)nn4ncccc34)n2)cc1 [GSK350559],Kd,PIP5K1C,> 10 µM
O=C1NC(=O)C(c2ccc(Cl)cc2)=C1Nc1cccc(Cl)c1 [SB-317651],Kd,PKAC-beta,> 10 µM
CC[C@@H]1CO[C@H](C(=O)Nc2ccccc2)CN1c1cc(-c2ccc3c(N)n[nH]c3c2)nc(NC)n1 [GSK2376236],Kd,PKN1,> 10 µM
CNC(=O)c1ccc(C)c(-n2c(C)cc(OCc3ccc(F)cc3F)c(Br)c2=O)c1,Kd,PRKCI,> 10 µM
